Reference: article PMC7862700, “An all-to-all approach to the identification of sequence-specific readers for epigenetic DNA modifications on cytosine”

Experiments:
Test in all cases: DAPPL (digital affinity profiling via proximity ligation, sequencing); 10 mM Tris-HCl pH 7.5, 50 mM NaCl, 1 mM DTT, 4% glycerol, room temperature, 30 min; GST-TFs on glutathione beads, 16-mer random dsDNA library, 0.1% formaldehyde crosslink after washing; high values mean tight binding
[1] = molecular target: T1, FLI1 (Homo sapiens, UniProt Q01543 1-452); details: protein: recombinant; tags: N-terminal GST; dsDNA, one strand shown
T1 sequence: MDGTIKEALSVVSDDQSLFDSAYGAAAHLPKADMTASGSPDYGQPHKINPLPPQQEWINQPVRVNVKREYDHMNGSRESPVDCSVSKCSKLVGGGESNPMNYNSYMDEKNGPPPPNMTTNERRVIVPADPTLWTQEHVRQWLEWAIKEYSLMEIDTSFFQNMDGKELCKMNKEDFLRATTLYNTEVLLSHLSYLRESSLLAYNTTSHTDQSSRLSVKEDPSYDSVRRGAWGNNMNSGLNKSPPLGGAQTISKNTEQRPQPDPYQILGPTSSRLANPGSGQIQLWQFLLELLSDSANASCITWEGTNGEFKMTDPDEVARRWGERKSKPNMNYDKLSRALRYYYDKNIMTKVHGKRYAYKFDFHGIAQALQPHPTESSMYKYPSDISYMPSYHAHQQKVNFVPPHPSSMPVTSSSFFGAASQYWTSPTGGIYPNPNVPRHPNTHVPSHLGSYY
Method in brief: (§1)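 Binding signal is each hexamer's read frequency for a factor divided by its frequency in the tag-only sample. The factors were GST-fused human transcription factors from yeast, captured on glutathione beads, DNA-barcoded and pooled with that sample. Pools were incubated with 200 nmole of a random double-stranded 16-mer DNA library in Tris/NaCl/DTT/glycerol buffer at room temperature for 30 min, then washed, crosslinked with 0.1% formaldehyde, proximity-ligated with BsaI/T4 ligase (1 h, 37 °C), PCR-amplified and sequenced on an Illumina NextSeq500.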

[2] = molecular target: T2, ELK1 (Homo sapiens, UniProt P19419 1-428); details: protein: recombinant; tags: N-terminal GST; dsDNA, one strand shown
T2 sequence: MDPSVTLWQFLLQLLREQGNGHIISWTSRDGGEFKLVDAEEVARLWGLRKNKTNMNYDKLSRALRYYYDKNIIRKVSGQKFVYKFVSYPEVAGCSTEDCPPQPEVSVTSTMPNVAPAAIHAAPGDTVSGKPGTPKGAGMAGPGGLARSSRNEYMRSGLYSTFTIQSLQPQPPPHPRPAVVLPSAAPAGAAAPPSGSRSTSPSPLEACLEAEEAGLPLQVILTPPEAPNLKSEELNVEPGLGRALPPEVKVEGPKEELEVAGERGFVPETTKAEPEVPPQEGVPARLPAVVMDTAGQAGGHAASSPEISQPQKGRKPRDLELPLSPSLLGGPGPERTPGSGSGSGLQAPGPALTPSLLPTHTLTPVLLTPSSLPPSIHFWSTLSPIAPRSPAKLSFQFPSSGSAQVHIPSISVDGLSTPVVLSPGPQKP
Method in brief: as §1

[3] = molecular target: T3, GABPA (Homo sapiens, UniProt Q06546 1-454); details: protein: recombinant; tags: N-terminal GST; dsDNA, one strand shown
T3 sequence: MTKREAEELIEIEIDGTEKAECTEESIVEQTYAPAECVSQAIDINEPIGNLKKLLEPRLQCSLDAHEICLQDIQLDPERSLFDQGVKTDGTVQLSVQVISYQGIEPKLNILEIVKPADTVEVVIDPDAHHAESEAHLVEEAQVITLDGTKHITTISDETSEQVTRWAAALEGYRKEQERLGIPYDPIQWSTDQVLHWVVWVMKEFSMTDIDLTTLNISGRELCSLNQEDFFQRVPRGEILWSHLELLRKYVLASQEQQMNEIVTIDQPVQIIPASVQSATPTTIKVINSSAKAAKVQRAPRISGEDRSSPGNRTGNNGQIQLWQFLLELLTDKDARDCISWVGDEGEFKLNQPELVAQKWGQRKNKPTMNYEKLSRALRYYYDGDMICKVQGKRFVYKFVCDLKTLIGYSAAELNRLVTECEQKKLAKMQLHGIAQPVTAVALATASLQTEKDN
Method in brief: as §1

[4] = molecular target: T4, ERG (Homo sapiens, UniProt P11308 1-479); details: protein: recombinant; tags: N-terminal GST; dsDNA, one strand shown
T4 sequence: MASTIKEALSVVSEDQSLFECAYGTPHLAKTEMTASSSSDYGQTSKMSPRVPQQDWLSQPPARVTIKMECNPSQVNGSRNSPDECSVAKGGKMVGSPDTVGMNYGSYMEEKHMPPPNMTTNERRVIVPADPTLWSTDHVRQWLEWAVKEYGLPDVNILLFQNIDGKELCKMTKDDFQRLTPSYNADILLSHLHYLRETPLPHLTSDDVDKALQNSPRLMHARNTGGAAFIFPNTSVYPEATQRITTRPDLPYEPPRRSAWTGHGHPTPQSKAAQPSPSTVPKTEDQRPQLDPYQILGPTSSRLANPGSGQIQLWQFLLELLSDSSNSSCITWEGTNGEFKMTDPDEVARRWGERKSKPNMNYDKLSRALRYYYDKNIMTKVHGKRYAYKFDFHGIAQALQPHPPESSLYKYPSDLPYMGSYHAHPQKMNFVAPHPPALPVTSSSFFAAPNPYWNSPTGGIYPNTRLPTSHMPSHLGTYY
Method in brief: as §1

[5] = molecular target: ELF1 (Homo sapiens, UniProt P32519 1-619); details: protein: recombinant; tags: N-terminal GST; dsDNA, one strand shown
Chain of ELF1 (P32519 whole entry): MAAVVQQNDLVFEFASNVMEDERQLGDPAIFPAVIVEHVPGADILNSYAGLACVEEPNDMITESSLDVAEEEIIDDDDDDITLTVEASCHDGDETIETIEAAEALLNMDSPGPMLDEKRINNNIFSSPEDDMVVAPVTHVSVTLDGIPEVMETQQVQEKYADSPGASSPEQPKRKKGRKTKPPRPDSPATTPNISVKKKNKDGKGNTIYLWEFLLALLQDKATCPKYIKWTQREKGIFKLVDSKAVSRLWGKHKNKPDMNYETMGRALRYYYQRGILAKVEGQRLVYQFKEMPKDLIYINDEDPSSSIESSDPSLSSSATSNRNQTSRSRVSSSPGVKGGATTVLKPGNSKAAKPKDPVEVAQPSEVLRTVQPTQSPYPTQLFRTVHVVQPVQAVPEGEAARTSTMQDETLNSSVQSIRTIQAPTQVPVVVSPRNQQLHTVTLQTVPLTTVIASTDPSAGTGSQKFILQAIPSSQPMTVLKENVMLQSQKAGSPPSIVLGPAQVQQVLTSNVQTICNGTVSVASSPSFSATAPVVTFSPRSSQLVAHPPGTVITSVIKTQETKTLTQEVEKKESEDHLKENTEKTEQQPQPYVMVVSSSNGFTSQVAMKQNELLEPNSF
Method in brief: as §1

[6] = molecular target: T5, EHF (Homo sapiens, UniProt Q9NZC4 1-300); details: protein: recombinant; tags: N-terminal GST; dsDNA, one strand shown
T5 sequence: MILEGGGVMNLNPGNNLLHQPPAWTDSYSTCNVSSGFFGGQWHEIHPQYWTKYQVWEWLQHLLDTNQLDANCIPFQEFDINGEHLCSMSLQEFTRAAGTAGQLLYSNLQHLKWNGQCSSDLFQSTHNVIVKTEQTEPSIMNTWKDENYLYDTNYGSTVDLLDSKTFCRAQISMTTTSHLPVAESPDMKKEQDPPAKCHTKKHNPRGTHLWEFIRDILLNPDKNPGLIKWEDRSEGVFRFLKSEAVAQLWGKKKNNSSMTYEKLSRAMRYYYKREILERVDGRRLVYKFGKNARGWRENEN
Method in brief: as §1

[7] = molecular target: SPI1 (Homo sapiens, UniProt P17947 1-270); details: protein: recombinant; tags: N-terminal GST; dsDNA, one strand shown
Method in brief: as §1

[8] = molecular target: SPIB (Homo sapiens, UniProt Q01892 1-262); details: protein: recombinant; tags: N-terminal GST; dsDNA, one strand shown
Chain of SPIB (Q01892 whole entry): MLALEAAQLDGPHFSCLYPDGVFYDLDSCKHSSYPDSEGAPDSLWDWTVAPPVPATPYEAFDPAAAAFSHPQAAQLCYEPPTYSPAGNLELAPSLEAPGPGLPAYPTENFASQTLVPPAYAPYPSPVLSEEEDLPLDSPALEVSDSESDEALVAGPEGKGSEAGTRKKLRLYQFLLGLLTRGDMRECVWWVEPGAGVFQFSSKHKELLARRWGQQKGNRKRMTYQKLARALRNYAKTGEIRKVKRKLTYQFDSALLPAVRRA
Method in brief: as §1

[9] = molecular target: T6, ELK3 (Homo sapiens, UniProt P41970 1-407); details: protein: recombinant; tags: N-terminal GST; dsDNA, one strand shown
T6 sequence: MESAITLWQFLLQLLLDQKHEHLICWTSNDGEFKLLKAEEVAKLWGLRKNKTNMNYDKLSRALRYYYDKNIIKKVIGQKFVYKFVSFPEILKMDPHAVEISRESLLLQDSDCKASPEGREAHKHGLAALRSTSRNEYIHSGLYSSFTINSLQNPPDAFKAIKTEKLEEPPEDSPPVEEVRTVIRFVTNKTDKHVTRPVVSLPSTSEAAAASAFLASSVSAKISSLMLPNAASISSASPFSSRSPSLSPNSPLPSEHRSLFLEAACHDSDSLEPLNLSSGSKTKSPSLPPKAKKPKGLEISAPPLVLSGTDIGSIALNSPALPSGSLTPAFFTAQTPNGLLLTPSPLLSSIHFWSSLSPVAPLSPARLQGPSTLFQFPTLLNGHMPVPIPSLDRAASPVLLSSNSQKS
Method in brief: as §1

[10] = molecular target: T7, FEV (Homo sapiens, UniProt Q99581 1-238); details: protein: recombinant; tags: N-terminal GST; dsDNA, one strand shown
T7 sequence: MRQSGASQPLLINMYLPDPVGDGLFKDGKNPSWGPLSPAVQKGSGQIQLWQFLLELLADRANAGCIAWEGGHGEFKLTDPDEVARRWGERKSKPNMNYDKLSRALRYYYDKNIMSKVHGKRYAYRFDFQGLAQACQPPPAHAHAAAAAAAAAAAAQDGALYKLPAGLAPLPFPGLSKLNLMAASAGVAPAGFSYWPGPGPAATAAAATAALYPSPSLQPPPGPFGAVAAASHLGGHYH
Method in brief: as §1

[11] = molecular target: ETV5 (Homo sapiens, UniProt P41161 1-510); details: protein: recombinant; tags: N-terminal GST; dsDNA, one strand shown
Chain of ETV5 (P41161 whole entry): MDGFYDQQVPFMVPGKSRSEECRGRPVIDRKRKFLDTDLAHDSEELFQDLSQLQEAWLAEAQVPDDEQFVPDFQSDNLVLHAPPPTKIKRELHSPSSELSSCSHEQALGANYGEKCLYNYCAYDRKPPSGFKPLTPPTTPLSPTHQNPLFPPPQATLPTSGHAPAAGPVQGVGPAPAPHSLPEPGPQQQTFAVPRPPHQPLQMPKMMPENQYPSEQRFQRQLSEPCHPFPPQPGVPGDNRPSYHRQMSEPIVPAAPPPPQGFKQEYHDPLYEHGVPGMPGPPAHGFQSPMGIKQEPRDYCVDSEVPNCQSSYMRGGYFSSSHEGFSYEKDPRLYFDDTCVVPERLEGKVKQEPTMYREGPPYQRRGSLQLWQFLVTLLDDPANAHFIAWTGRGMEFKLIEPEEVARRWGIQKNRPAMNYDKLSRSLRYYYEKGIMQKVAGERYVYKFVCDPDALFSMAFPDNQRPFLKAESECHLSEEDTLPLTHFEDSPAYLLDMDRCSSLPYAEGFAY
Method in brief: as §1

[12] = molecular target: HSF1 (Homo sapiens, UniProt Q00613 1-529); details: protein: recombinant; tags: N-terminal GST; chain copies: 3; dsDNA, one strand shown
Chain of HSF1 (Q00613 whole entry): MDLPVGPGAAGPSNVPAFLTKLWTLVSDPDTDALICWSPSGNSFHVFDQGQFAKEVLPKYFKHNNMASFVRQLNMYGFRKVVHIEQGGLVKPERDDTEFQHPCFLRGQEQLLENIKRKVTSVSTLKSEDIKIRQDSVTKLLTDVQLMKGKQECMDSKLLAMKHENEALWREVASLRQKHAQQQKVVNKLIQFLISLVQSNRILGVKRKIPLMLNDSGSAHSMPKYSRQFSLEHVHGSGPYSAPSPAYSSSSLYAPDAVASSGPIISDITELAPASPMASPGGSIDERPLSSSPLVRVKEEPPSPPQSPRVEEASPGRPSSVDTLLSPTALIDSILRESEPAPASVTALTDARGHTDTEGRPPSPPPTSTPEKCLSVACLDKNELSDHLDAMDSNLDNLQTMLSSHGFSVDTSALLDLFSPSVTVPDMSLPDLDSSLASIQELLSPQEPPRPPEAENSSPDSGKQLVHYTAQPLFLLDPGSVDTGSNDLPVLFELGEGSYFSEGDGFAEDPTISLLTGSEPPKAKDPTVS
Method in brief: as §1

[13] = molecular target: T8, SPIC (Homo sapiens, UniProt Q8N5J4 1-248); details: protein: recombinant; tags: N-terminal GST; dsDNA, one strand shown
T8 sequence: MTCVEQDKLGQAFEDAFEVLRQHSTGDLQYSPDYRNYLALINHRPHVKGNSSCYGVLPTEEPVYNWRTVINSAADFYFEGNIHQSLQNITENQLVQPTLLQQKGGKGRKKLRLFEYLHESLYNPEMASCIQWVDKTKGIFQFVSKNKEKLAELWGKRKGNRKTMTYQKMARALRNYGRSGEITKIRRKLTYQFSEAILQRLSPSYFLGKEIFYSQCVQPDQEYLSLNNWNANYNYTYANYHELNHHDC
Method in brief: as §1

[14] = molecular target: ELF4 (Homo sapiens, UniProt Q99607 1-663); details: protein: recombinant; tags: N-terminal GST; dsDNA, one strand shown
Chain of ELF4 (Q99607 whole entry): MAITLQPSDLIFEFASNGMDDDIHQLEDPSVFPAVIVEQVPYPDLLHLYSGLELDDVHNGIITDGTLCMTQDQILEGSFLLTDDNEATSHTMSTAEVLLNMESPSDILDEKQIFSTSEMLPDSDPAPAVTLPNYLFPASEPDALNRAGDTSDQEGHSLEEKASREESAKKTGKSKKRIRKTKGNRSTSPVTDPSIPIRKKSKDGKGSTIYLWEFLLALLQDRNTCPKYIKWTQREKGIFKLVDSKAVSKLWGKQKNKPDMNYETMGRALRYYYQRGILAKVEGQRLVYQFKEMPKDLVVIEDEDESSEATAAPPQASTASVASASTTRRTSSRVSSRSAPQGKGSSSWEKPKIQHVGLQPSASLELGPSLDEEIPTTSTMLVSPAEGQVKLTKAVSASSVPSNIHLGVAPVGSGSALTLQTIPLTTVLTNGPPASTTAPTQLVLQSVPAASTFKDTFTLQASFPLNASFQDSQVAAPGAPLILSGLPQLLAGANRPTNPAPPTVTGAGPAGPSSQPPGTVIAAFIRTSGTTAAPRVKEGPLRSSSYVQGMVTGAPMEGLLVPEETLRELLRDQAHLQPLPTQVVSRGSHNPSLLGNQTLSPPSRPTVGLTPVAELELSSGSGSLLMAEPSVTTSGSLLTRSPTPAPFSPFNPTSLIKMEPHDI
Method in brief: as §1

[15] = molecular target: T9, ELK4 (Homo sapiens, UniProt P28324-2 1-405); details: protein: recombinant; tags: N-terminal GST; dsDNA, one strand shown
T9 sequence: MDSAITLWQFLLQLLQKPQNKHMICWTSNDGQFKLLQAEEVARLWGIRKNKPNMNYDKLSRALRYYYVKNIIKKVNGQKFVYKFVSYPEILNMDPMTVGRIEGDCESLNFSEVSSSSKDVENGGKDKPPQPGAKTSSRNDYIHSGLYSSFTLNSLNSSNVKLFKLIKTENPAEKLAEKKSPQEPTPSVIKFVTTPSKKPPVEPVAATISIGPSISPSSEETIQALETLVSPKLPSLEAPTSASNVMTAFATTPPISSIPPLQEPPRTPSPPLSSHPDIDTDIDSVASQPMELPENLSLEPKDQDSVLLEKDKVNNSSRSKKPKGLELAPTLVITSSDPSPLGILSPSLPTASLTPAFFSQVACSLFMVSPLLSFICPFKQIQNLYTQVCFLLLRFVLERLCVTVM
Method in brief: as §1

[16] = molecular target: T10, ETV2 (Homo sapiens, UniProt O00321 1-342); details: protein: recombinant; tags: N-terminal GST; dsDNA, one strand shown
T10 sequence: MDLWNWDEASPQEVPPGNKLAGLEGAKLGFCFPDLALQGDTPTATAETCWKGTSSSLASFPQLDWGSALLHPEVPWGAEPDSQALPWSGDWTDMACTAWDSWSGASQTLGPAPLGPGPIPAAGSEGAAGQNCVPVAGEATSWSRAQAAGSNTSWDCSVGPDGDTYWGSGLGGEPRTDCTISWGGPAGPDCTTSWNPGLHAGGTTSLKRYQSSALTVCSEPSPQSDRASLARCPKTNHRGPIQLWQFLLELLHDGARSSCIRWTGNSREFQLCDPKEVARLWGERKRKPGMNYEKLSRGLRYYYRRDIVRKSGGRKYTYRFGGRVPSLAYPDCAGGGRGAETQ
Method in brief: as §1

[17] = molecular target: T11, ELF3 (Homo sapiens, UniProt P78545 1-371); details: protein: recombinant; tags: N-terminal GST; dsDNA, one strand shown
T11 sequence: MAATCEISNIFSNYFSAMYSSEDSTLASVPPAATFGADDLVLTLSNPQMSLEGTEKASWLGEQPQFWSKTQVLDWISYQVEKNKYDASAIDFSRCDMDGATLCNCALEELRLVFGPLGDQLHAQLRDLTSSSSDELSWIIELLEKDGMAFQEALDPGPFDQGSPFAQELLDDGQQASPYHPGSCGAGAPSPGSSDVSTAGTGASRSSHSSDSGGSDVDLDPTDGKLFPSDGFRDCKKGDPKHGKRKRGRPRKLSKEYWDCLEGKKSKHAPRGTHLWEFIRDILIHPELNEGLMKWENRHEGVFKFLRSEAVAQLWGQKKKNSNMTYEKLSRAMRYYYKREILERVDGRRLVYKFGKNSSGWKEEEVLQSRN
Method in brief: as §1

[18] = molecular target: CRX (Homo sapiens, UniProt O43186 1-299); details: protein: recombinant; tags: N-terminal GST; dsDNA, one strand shown
Chain of CRX (O43186 whole entry): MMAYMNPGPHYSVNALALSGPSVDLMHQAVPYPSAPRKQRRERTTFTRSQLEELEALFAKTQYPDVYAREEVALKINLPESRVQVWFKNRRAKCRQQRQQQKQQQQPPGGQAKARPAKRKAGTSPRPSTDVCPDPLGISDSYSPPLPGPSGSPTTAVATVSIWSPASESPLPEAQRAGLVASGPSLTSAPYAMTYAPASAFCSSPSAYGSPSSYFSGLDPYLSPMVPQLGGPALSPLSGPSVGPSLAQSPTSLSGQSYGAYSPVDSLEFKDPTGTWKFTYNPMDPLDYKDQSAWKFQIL
Method in brief: as §1

[19] = molecular target: ETV1 (Homo sapiens, UniProt P50549 1-477); details: protein: recombinant; tags: N-terminal GST; dsDNA, one strand shown
Chain of ETV1 (P50549 whole entry): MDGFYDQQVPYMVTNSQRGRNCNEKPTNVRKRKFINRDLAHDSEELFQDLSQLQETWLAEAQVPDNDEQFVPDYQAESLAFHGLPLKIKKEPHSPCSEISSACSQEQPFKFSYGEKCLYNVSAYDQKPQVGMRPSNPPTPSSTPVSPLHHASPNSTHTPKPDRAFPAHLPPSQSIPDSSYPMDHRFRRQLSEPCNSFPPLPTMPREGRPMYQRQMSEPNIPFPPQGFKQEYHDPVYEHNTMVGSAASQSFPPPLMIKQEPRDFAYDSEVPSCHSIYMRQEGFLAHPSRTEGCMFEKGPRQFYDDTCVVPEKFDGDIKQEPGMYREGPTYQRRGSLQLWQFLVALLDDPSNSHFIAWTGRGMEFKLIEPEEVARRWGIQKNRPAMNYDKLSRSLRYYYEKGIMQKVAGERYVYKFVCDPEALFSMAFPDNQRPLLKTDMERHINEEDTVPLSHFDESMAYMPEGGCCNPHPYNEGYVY
Method in brief: as §1

With AAAGAA the binding signal [1] was 1.18 fold enrichment (6-mer frequency, TF over GST control), the binding signal [2] was 1.24 fold enrichment (6-mer frequency, TF over GST control) and the binding signal [3] was 1.23 fold enrichment (6-mer frequency, TF over GST control). The binding signal [4] was 1.27 fold enrichment (6-mer frequency, TF over GST control), the binding signal [5] was 1.28 fold enrichment (6-mer frequency, TF over GST control) and the binding signal [6] was 1.32 fold enrichment (6-mer frequency, TF over GST control). The binding signal [7] was 1.32 fold enrichment (6-mer frequency, TF over GST control), the binding signal [8] was 1.24 fold enrichment (6-mer frequency, TF over GST control) and the binding signal [9] was 1.3 fold enrichment (6-mer frequency, TF over GST control). For the same sequence, the binding signal [10] was 1.23 fold enrichment (6-mer frequency, TF over GST control), the binding signal [11] was 1.22 fold enrichment (6-mer frequency, TF over GST control) and the binding signal [12] was 1.99 fold enrichment (6-mer frequency, TF over GST control). The binding signal [13] was 1.17 fold enrichment (6-mer frequency, TF over GST control), the binding signal [14] was 1.29 fold enrichment (6-mer frequency, TF over GST control) and the binding signal [15] was 1.32 fold enrichment (6-mer frequency, TF over GST control). The binding signal [16] was 1.25 fold enrichment (6-mer frequency, TF over GST control), the binding signal [17] was 1.29 fold enrichment (6-mer frequency, TF over GST control) and the binding signal [18] was 1.48 fold enrichment (6-mer frequency, TF over GST control). The binding signal [19] was 1.29 fold enrichment (6-mer frequency, TF over GST control).
